Assay outcomes from PubChem.
ATG4B inhibitor: blocks human ATG4B protease cleavage of LC3 substrate | inhibition, % at 8.33 µM | 340,000 tested, 0.51% active | ATG4B cleavage of LC3-PLA2, NBD-HPC fluorescence, 1 h | Q9Y4P1 | AID 504462; in the data active = inhibition above about 40%
Target sequence (Q9Y4P1 whole entry, looked up): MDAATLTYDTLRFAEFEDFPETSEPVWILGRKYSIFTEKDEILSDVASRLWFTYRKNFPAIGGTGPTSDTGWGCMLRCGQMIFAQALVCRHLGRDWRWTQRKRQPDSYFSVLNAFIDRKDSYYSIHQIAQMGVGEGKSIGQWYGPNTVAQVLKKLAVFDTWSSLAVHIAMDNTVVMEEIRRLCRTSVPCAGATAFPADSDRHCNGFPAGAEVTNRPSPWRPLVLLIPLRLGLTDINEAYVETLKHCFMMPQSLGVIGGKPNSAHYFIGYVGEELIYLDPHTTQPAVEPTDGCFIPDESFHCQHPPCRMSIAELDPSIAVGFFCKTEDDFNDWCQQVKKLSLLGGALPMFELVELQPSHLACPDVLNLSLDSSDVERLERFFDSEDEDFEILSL
SUMO Mot1 rescue: blocks SUMOylation pathway, rescuing yeast Mot1-301 growth. growth rescue, % at 18.8 µM. S. cerevisiae Mot1-301 growth rescue, ATP luminescence, 38.5C; percent above DMSO median, 100 means doubled. AID 2716. 320,000 tested, 1% active;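 active = every valid replicate shows activation above 250% relative to neutral control wells; inactive = the rest, any valid replicate at or below 250%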;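 note: OY570 slx delta 5 strain wells were the positive control but not used for scaling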
V-ATPase pH: yeast V-ATPase proton transport regulation by pHLuorin; S. cerevisiae, pHLuorin cytosolic pH fluorescence; response, % at 10 µM; AID 504577; 350,000 tested, 0.37% active; in the data active = response mostly above about 7.3%, no sharp cut-off; inactive = mostly below about 5.4%; note: actives read high
Efflux pump mplx: inhibitors of Candida antifungal efflux pumps expressed in yeast. inhibition, % at 10 µM. 330,000 tested, 0.44% active. S. cerevisiae Candida pump triplex, Nile Red efflux. AID 485275;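 active = plate passing quality check with inhibition over a set limit, or well fluorescence over plate mean plus 4 SD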;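 note: Nile Red retained in pooled yeast measured as flow cytometry median fluorescence; 0% = buffer negative control and 100% = Enniatin B positive control; higher means more Nile Red kept so more efflux inhibition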
AI-2 QS mod: modulates the Vibrio harveyi AI-2 quorum sensing system | Vibrio harveyi JMH597 AI-2 luminescence/OD600 ratio, 9 h; hits give low values; strain lacks LuxN and CqsS sensors; 0 = neutral-control median | activity change, % at 7.5 µM | 300,000 tested, 0.4% active; in the data active = activity change below about -75%, passing the limit was not always enough;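 note: luminescence divided by OD600 gain over 9 h not by final OD600 alone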
Mot1 SUMO dose: inhibits SUMO pathway, affecting Mot1-301 yeast growth. growth activity, percent, % at 42 µM. 2,300 tested, under 10 active. shares compounds with SUMO Mot1 rescue. S. cerevisiae Mot1-301 galactose growth, ATP luminescence, 24 h; -100 = growth of slx-deleted rescue strain;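 active = Signal drops as the depositor expects, and the fitted half-maximal dose is no more than ten times the top valid tested dose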;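 note: more negative values mean stronger growth rescue toward the control strain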
An asterisk follows results filed as active; i = inactive; . = no result given; + = active, no number; [ ] = dose if it differs, or a comment. Only some compounds are listed: those with a hit (about 2.5% of all), similar ones and a draw of the others.

SMILES	ATG4B inhibitor	SUMO Mot1 rescue	V-ATPase pH	Efflux pump mplx	AI-2 QS mod	Mot1 SUMO dose
CC1(C)CC(=O)C=C(c2ccc(-c3cnc4ccccc4c3)cc2)C1=O	.	.	1.7	.	.	.
O=S(=O)(Cc1ccccc1)N1CCN(c2ncccn2)CC1	-3.9	398.8*	2.3	0.0	17.1	-0.1
Oc1c(Br)cc(Br)cc1/C=N/N1CCN(Cc2ccccc2)CC1	3.1	842.5*	0.3	0.2	.	-0.2
C=CCNC(=O)c1c(Br)cnn1-c1ccc(C)cc1	3.8	-0.1	-4.0	0.0	-3.7	.
S=C(NCCc1c[nH]c2ccccc12)NC1CC1	1.9	401.0*	-1.7	-0.1	7.1	-0.1
Cc1cccc(OCCC(=O)Nc2ccc(F)c(F)c2)c1	7.3	380.3*	-1.4	0.3	-38.4	0.0
O=C(Nc1nc2ccccc2s1)c1cccc(S(=O)(=O)N2CCc3ccccc32)c1	-5.9	+	1.9	0.3	21.5	0.5
COc1ccc(CCn2c(C(C)C)nc3oc4ccccc4c(=O)c3c2=O)cc1	-15.1	21.3	-1.9	0.1	-0.4	.
O=C(c1ccc(CS(=O)(=O)c2ccc(Br)cc2)o1)N1CCN(c2ccccn2)CC1	-7.4	6.3	4.5	-0.2	20.6	.
O=c1[nH]c2ccccc2c2cn(-c3ccccc3)nc12	1.4	-23.4	0.3	-0.1	15.3	.
O=C(NC(Cc1ccccc1)C(=O)NCCc1ccccn1)c1ccccc1 (stereo not given)	-1.7	-12.4	2.4	-0.4	-7.1	.
O=C(Cc1cccs1)N/N=C/c1ccccc1	-2.3	3.3	2.8	-0.1	-0.4	.
COc1ccc(-c2ccc(/C=N/NC(=O)Cc3nnc(N)s3)o2)cc1Cl	-8.1	10.2	-1.9	0.0	6.5	.
O=C1C2CCCCN2C(=O)N1CCCCN1CCN(c2ccccc2Oc2ccccc2)CC1 (stereo not given)	9.6	431.4*	3.3	0.0	12.5	0.0
Cn1c(SCC(=O)Nc2nnc(-c3ccccc3)o2)nnc1C1CC1	-2.2	544.6*	-0.3	0.0	21.1	-0.2
CCCCNC(=O)N1CCC(CCC(=O)N(C)Cc2ccccc2)CC1	-1.1	374.6*	-5.2	0.1	16.4	-0.8
CCOC(=O)CNC(=O)c1cccnc1Oc1ccc(Cl)cc1	0.2	-1.7	-2.4	0.0	10.9	.
O=C(NCc1cccc(F)c1F)C1CCC(=O)N(C2CC2)C1 (stereo not given)	3.1	421.0*	-3.0	-0.1	11.3	0.5
CC(=O)Nc1ccc(Oc2nc(-c3ccccn3)nc3ccccc23)cc1	-9.4	-5.2	1.5	0.1	7.4	.
O=S(=O)(c1cccc(-c2nnco2)c1)N1CCCC1	4.0	+	-3.6	0.2	.	0.3
CCOC(=O)c1c(CN2CCCCC2)n(C)c2cc(Br)c(O)c(CN(C)C)c12	-11.4	471.6*	-0.4	0.2	4.3	0.4
CCOC(=O)c1[nH]c2ccc(F)cc2c1NC(=O)CCN1CCOCC1	-5.8	383.0*	-1.5	-0.1	0.6	0.0
CCC(Oc1ccccc1)C(=O)Nc1cc(C)on1 (stereo not given)	-9.5	8.2	-3.1	0.1	-2.2	.
c1ccc(C(c2c[nH]c3ccccc23)c2c[nH]c3ccccc23)nc1	2.7	5.7	1.2	-0.1	-1.6	.
CCC1(c2ccccc2)NC(=O)N(CC(=O)N(C)CC(=O)Nc2ccc(F)c(F)c2F)C1=O (stereo not given)	2.2	609.5*	-2.9	0.2	.	1.2
SMILES	ATG4B inhibitor	SUMO Mot1 rescue	V-ATPase pH	Efflux pump mplx	AI-2 QS mod	Mot1 SUMO dose
CCc1ccccc1NC(=O)N[C@@H](C)C(=O)O	0.0	117.6	-3.7	-0.2	-1.8	.
O=C1CC(c2ccccc2)c2ccc(O)cc2O1 (stereo not given)	10.0	+	3.7	-0.2	-1.3	0.4
O=C(CCc1nnc2ccc(NCc3ccco3)nn12)N1CCN(c2ccc(F)cc2)CC1	-2.0	368.3	-0.1	0.1	18.2	.
CCCNC(=O)Cn1sc2nc(C)cc(C)c2c1=O	-3.5	422.6*	0.6	0.2	36.9	0.3
O=C(CCNC(=O)C1CCN(S(=O)(=O)c2ccccc2)CC1)NCc1ccc(Cl)c(Cl)c1	-9.1	3.6	0.9	0.0	24.4	.
Cc1nc(N2CCN(c3ccccn3)CC2)c2c(C)c(C(=O)N3CCN(c4ccccc4F)CC3)sc2n1	-4.7	427.3*	0.6	0.2	22.1	0.3
Cc1cc(C)c(C)c(S(=O)(=O)NCCN2CCOCC2)c1C	0.1	-3.4	-0.6	0.1	13.1	.
CCNC(=O)c1c(C)nc2ccccn12	5.8	.	7.4	0.2	4.9	.
O=C(CSc1ncccc1C(=O)O)NC1CCCCC1	-8.0	419.9*	-5.2	-0.1	33.8	0.7
CC(=O)Nc1ccccc1C(=O)C(=O)Nc1ccc(C(=O)NCC2CCCO2)cc1 (stereo not given)	-3.7	916.8*	5.2	-0.1	9.0	-0.3
CC(=O)Nc1ccc(S(=O)(=O)N2CCC(C(=O)NCc3ccncc3)CC2)cc1	-4.9	-10.5	1.3	0.0	16.7	.
Cc1ccc(F)cc1NS(=O)(=O)c1ccc(Cl)s1	5.8	377.9*	-1.5	-0.1	.	0.5
N#CC1=C(N)Oc2c(ccc3ccccc23)C1c1cccs1 (stereo not given)	-6.8	508.2*	.	-0.1	3.1	0.7
COc1nc(-c2ccccc2)ccc1-c1noc(-c2ccccc2)n1	-9.9	558.0*	2.6	0.1	20.5	0.4
CC(C)N(C(=S)Nc1cccc(S(=O)(=O)N(C)C)c1)c1ccccc1	-5.8	453.6*	-3.5	-0.1	16.0	0.5
CSc1cccc(N2CC(C(=O)N(CC(C)C)c3c(N)n(Cc4ccccc4)c(=O)[nH]c3=O)CC2=O)c1 (stereo not given)	2.9	-12.5	-1.1	-0.3	22.4	.
Cc1cc2c(C)ccc(C)c2nc1SCC(=O)c1cccs1	-6.0	591.2*	7.3	-0.1	5.9	-0.5
CN(C(=O)c1ccc(-c2nn(C)c(=O)c3ccccc23)cc1)C1CCCCC1	1.1	736.3*	4.1	0.1	-3.2	-0.1
Cc1ccc(C(c2nnnn2Cc2ccccc2)N2CCN(Cc3ccccc3)CC2)cc1 (stereo not given)	-3.8	-12.3	0.7	-0.2	7.0	.
CCOc1ccccc1Nc1nnc(SCc2nnc(-c3cc(OC)c(OC)c(OC)c3)o2)s1	-14.1	608.1*	-3.2	0.7	27.1	-0.4
COc1ccc(C(=O)c2ccc(Cl)cc2)c(OC)c1OC	3.5	.	-3.5	.	.	.
COc1cccc(CNC(=O)C2=C(C)C(=O)OC23CCC(C)CC3)c1 (stereo not given)	-8.3	-1.2	0.1	-0.1	9.7	.
